Shown are actives, neighbours in structure and some others; about 3% of the full set was active somewhere.
GCN5L2 inh – GCN5L2 (KAT2A) acetyltransferase inhibition. Q92830. GCN5L2 HAT assay, ThioGlo1 CoA-SH fluorescence. Potency, µM (doses to about 58.9 µM), without a hit: top-dose activity change, negative = inhibition, usual class: inhibitors. hit rate 0.21% among 390,000
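Enzyme at 20nM final was mixed with library compounds for 15 min at room temperature. Peptide H3(1-25) at 75uM, acetyl-CoA at 70uM and ThioGlo1 at 50uM were then added. Plates were read immediately and after 20 min (Ex340nm/Em540nm).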
PLK1 PBD block – blocks phosphopeptide binding to human PLK1 polo-box domain; Plk1 PBD binding of FITC phosphopeptide, fluorescence polarization; hit rate 2.8% among 360,000; Potency, µM, inactives show max response, negative = inhibition, actives largely listed as inhibitors; AID 720504; P53350; note: series mostly up to about 57 µM; nearly all actives have a fitted effect of over 65% in size
VDR inhibitor – blocks the human vitamin D receptor; P11473; VDR-SRC2-3 peptide fluorescence polarization, 2 h; Potency, µM, for the others: max response, negative = inhibition, hits mostly inhibitors; hit rate 0.93% among 400,000; AID 504847
Target sequence (P11473 whole entry, looked up): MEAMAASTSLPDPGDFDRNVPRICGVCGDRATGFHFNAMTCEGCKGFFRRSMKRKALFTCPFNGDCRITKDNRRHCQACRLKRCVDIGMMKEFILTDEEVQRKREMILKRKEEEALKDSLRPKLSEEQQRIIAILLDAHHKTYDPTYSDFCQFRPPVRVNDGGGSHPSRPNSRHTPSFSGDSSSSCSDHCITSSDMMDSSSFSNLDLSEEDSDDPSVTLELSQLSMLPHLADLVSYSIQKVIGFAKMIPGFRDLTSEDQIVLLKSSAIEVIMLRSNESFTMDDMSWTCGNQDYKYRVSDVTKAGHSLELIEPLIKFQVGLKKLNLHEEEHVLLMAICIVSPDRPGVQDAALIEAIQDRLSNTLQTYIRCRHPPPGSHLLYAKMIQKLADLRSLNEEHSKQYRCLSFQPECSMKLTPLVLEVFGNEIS
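Reagent solutions, kept cold and dark, are dispensed first; compounds are then pinned in at 23 nl, plates briefly spun, and incubated 2 h at ambient temperature. Inhibition of VDR–SRC2-3 peptide binding is read by fluorescence polarization.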
ALOX12 inh – blocks human arachidonate 12S-lipoxygenase; purified 12hLO, xylenol orange hydroperoxide absorbance; hit rate 1.1% among 580,000; P18054; Potency, µM (highest dose often 108 µM), for inactives: at the highest dose activity change, negative = inhibition, most hits filed as inhibitors
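Hydroperoxide product was detected by ferrous iron/xylenol orange as the 573 to 405 nm absorbance ratio. Arachidonic acid at 40 uM (final) was turned over for 30 min at room temperature by 150 nM human 12hLO, pH 7.0 Hepes buffer, after 15 min compound preincubation.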
* hit, by the source's call; i = inactive; u = inconclusive; x = no result given. Calls come from the whole dose curve; as a rule, active = well fitted curve in the direction sought with a large enough effect; inconclusive = small, poorly fitted or top-dose-only effect, or another doubt; inactive = no such curve, though single readings can be large; an effect the other way counts as inactive or inconclusive. % is set by controls: 0 for no effect and ±100 for the full control effect; potency is the fitted concentration of half-maximal effect.

SMILES	GCN5L2 inh	PLK1 PBD block	VDR inhibitor	ALOX12 inh
COc1ccc(NC(=O)c2ccc3c(c2)N(C)C2CCCCN2C3=O)cc1 (stereo not drawn)	x	x	x	34.3%
O=C(CC(c1ccc(Cl)cc1)c1c[nH]c2ccc([N+](=O)[O-])cc12)N1CCOCC1 (stereo not drawn)	x	x	x	8.91µM*
CCCNc1c(NC(=O)c2ccc(Br)o2)c(=O)oc2ccccc12	x	x	x	27.6%
Cc1ccc(NC(=O)c2cn(CCC#N)nc2-c2cccs2)cc1	x	x	x	-1.7%
CCCCNC(=O)c1nc2cc(C)c(C)cc2nc1-c1cccc(Br)c1	x	x	x	-0.8%
O=C(COc1ncnc2ccccc12)N(Cc1ccccc1)Cc1ccccc1	x	x	x	-25.5%
O=C(O)CC(CCc1ccccc1)OC1OC(CO)C(O)C(O)C1O (stereo not drawn)	-22.9%	4.6%	-4.2%	44.7µM*
O=C(CCCN1C(=O)/C(=C/c2ccccc2Cl)SC1=S)NNC(=O)c1ccc(Cl)cc1Cl	-7.6%	-15.1%	7.0%	2.1%
O=C(C1CN(C(=O)c2nn(-c3ccccc3)c(=O)c3ccccc23)c2ccccc2O1)N1CCOCC1 (stereo not drawn)	x	x	x	-9.6%
COc1ccc(CCn2c(=S)[nH]c3ccc(N4CCOCC4)cc3c2=O)cc1OC	-4.4%	u	-16.6%	i
Cc1ccc(C(=O)NCC(=O)NCCCc2ccccc2)s1	-7.1%	4.3%	-7.1%	3.4%
CCCn1c(-n2nc(C)cc2C)nc2c1c(=O)n(Cc1cccc3ccccc13)c(=O)n2C	x	x	x	6.9%
Cc1nn(CC(=O)Nc2ccc(O)cc2)c(=O)c2ccccc12	x	x	x	4.1%
COc1ccc2c(ccc[n+]2[O-])c1	x	-4.0%	-6.5%	-1.7%
COc1ccc(COCC(O)CNC(=O)C2CC2)cc1 (stereo not drawn)	x	x	x	4.7%
O=S(=O)(c1ccc2oc(=S)[nH]c2c1)N1CCCCC1	-16.7%	-23.4%	-3.8%	-15.5%
COc1ccc(C2=CC(c3c(F)cccc3Cl)n3nnnc3N2)cc1 (stereo not drawn)	x	x	x	39.8µM*
COc1cc(NC(=O)n2ncc3cc(Cl)ccc32)cc(OC)c1OC	x	x	x	-7.5%
O=Cc1cc(Cl)ccc1OCCN1CCC(Cc2ccccc2)CC1	0.9%	-6.9%	-0.8%	2.24µM*
c1ccc(OCc2nnc3sc(-c4ccccc4)nn23)cc1	x	x	x	8.91µM*
COc1ccc(CNC(=S)Nc2ccccc2C)cc1	-12.2%	16.8µM*	-24.1%	u
COc1ccc(NC(=O)CS(=O)(=O)c2cccc(Cl)c2)cc1	3.5%	21.2µM*	u	-0.3%
O=[N+]([O-])c1ccccc1/C=C/C=N/Nc1ccc(Cl)nn1	x	x	x	27.3%
CCn1nc(C(=O)Nc2nc(-c3ccc(NC(C)=O)cc3)cs2)c2ccccc2c1=O	x	x	x	27.9%
O=C(Nc1ccc(Cl)cc1)N1CCC(c2nn(-c3ccc(Cl)cc3)c(=O)[nH]2)CC1	x	x	x	12.6µM*
SMILES	GCN5L2 inh	PLK1 PBD block	VDR inhibitor	ALOX12 inh
O=C1CCCCCN1Sc1ccccc1	-3.7%	1.06µM*	12.6µM*	15.8µM*
Cc1ccc(C)c(S(=O)(=O)N2CCN(C(=O)/C=C/c3ccco3)CC2)c1	u	u	89.1µM*	188.5%
CCCCn1c(O)c(/C=C/C=C/C=Nc2ccccc2)sc1=S	u	u	u	12.6µM*
CC(C)N(C)CCOC(=O)/C=C/c1ccccc1	0.6%	-9.9%	-15.3%	0.8%
O=S(Cc1ccccc1)Cc1ccc(Cl)cc1Cl (stereo not drawn)	x	x	x	44.5%
COc1ccc(-c2c(C)oc3cc(OC(=O)c4ccccc4)ccc3c2=O)cc1OC	x	x	x	-6.8%
Cc1cc(C)cc(NC(=O)CN(c2ccc(F)cc2)S(C)(=O)=O)c1	0.0%	10.6µM*	u	-10.9%
Clc1ccc(C2C=C(c3ccccc3)Nc3nnnn32)c(Cl)c1 (stereo not drawn)	x	x	x	17.8µM*
Cc1cc(C(F)F)n2nc(C(=O)Nc3sc4c(c3C#N)CCC4)nc2n1	-12.4%	26.7µM*	-8.0%	u
CC(C)CC(c1nnnn1C(C)(C)C)N1CCN(Cc2ccccc2)CC1 (stereo not drawn)	-1.4%	-5.7%	18.0%	10µM*
CCn1c2ccccc2c2cc(NC(=O)c3ccc(Br)o3)ccc21	-9.3%	u	50.1µM*	u
O=C(O)C(c1ccccc1)N1C(=O)/C(=C\c2ccc(-c3ccc(Br)cc3)o2)SC1=S (stereo not drawn)	u	-9.4%	u	6.31µM*
COc1cccc(-n2c(SCc3cc(=O)oc4cc(O)c(O)cc34)nc3ccccc3c2=O)c1	u	u	-6.8%	7.08µM*
CC(C)(C)c1ccc(C(=O)NC(=S)Nc2ccc(N3CCOCC3)cc2)cc1	-2.1%	-7.9%	6.7%	u
O=C(O)COc1ccccc1/C=C1\SC(=S)N(NC(=O)c2ccccc2O)C1=O	-9.7%	-24.2%	-22.5%	u
CCn1cc(C(=O)NC2CCCCC2C)c(=O)c2ccc(C)nc21 (stereo not drawn)	x	-0.4%	8.4%	15.8µM*
Cc1ccc(N2C(=O)C3C4C=CC(CNC(=S)N5CCN(c6cccc(C)c6)C(C)C5)(O4)C3C2=O)cc1 (stereo not drawn)	-13.9%	-12.6%	u	-23.3%
CCC(Oc1ccccc1F)C(=O)NCc1csc(-c2ccccc2)n1 (stereo not drawn)	x	x	x	29.8%
CC(=O)NCCNC(=O)Cc1c[nH]c2ccccc12	x	x	x	-6.9%
CN(CC(=O)Nc1ccccc1C(F)(F)F)C(=O)Cc1ccc2c(c1)CCCC2	x	x	x	5.1%
O=C(O)C(c1ccccc1)N1C(=O)/C(=C\c2ccc(-c3ccccc3Cl)o2)SC1=S (stereo not drawn)	u	u	50.1µM*	15.8%
O=S(=O)(c1cccc(-c2n[nH]c(=S)o2)c1)N1CCOCC1	-6.8%	26.7µM*	-14.0%	u
O=C(Cn1nc2c(cc1=O)CCCC2)NC1CCCc2c1[nH]c1ccccc21 (stereo not drawn)	x	x	x	35.5µM*
Cn1cccc1/C=N/n1c(-c2ccc(C(C)(C)C)cc2)n[nH]c1=S	-1.1%	u	-9.6%	25.1µM*
CCn1c(-c2cc(Br)ccc2O)n[nH]c1=S	x	-18.2%	-15.5%	44.7µM*
SMILES	GCN5L2 inh	PLK1 PBD block	VDR inhibitor	ALOX12 inh
CC(C)Cc1ccc(C(C)/C=C2/CCC(CN3CCCCC3)C2=O)cc1 (stereo not drawn)	x	13.4µM*	u	u
O=C(Nc1ccc(F)cc1)N1CCc2ccccc2C1	-6.4%	21.2µM*	-14.7%	-13.3%
O=C(CCc1nnc2ccc(NCc3ccco3)nn12)N1CCN(c2ccccc2)CC1	u	18.9µM*	u	6.9%
O=C(O)c1ccccc1Nc1cc(Cl)c2nonc2c1[N+](=O)[O-]	-13.9%	7.52µM*	35.5µM*	u
CCCCc1c(C(=O)O)cc(OC)cc1C(=O)O	-1.4%	-5.0%	9.8%	0.0%
CC(=O)N1CCN(C(=O)CCc2ccnc(N3CCOCC3)c2)CC1	x	x	x	14.7%
Cc1ccc(-c2cnc(CCC(=O)Nc3cccc(F)c3)o2)cc1C	x	x	x	-27.0%
CCN(CC)CCCNC(=O)CCNc1nc(Cl)nc2nc[nH]c12	x	x	x	-39.0%
Cc1cc(C(=O)CCl)c(C)n1-c1ccon1	-7.3%	26.7µM*	2.1%	-13.6%
CCCCN=Cc1sc2ccc(OCC)cc2c1O	-2.5%	26.7µM*	u	-2.4%
CCOc1ccccc1C(=O)N1CCN(c2cc(-c3ccc(Cl)cc3)[nH]n2)CC1	x	x	x	29.9%
CCOc1ccc(C2C=C(c3ccc(C)cc3)Nc3nnnn32)cc1 (stereo not drawn)	-12.9%	26.7µM*	0.0%	-20.5%

From PubChem BioAssay
